In the library only some 3.7% were active in any assay of this set; here they are far more common.
Nox1 inh = inhibitors of human NADPH oxidase 1 (Nox1); Q9Y5S8; HT29 cells, luminol chemiluminescence ROS; inhibition, % at 6.7 µM; actives 0.81% (n = 16,000); AID 1792, 2009
NOTCH ag = agonists of NOTCH signaling; activation, % at 2.5 µM; NOTCH signaling luciferase reporter cells, luminescence; AID 434982, 2010; actives 0.4% (n = 15,000); in the data active = activation above about 2.2%
luminol inh ctr = counter-screen for Nox1 inhibitors: inhibitors of luminol chemiluminescence; actives 0.4% (n = 16,000); HRP/luminol/H2O2 chemiluminescence counterscreen; AID 1823, 2009; inhibition, % at 6.7 µM; also: reference of the scale not given here
KOR antag MB = antagonists of human kappa opioid receptor OPRK1, Maybridge library. AID 652031, 2013. Kappa-type opioid receptor (Homo sapiens), P41145. OPRK1 cells, antagonist mode, fluorescence readout. inhibition, % at 9 µM. actives 0.4% (n = 16,000); in the data active = inhibition above about 50%
S1P1 ag = activates the human S1P1 receptor; Sphingosine 1-phosphate receptor 1 (Homo sapiens), P21453; S1P1 agonist cell-based reporter assay; activation, % at 4.5 µM; actives 1.5% (n = 16,000); in the data active = activation above about 80%
Target sequence (P21453 whole entry, looked up): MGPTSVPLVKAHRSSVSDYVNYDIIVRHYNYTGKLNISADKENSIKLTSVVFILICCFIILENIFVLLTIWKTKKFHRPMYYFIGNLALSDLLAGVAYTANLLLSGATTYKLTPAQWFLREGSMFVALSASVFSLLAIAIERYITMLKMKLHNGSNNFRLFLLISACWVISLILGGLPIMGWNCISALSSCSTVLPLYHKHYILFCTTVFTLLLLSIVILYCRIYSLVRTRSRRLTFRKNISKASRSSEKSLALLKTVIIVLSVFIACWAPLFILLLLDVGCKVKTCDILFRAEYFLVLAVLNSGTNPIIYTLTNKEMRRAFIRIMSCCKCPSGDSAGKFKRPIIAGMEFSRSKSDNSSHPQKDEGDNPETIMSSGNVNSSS
TLR4 MyD88 blk = inhibitors of human TLR4-MyD88 binding; Cell-based TLR4-MyD88 binding inhibition assay; inhibition, % at 10 µM; actives 0.06% (n = 16,000); AID 811, 2007; in the data active = inhibition above about 45%
Large screens that a line does not name were inactive. Rule as the data show it, unless noted: active = inhibition above about 75%; inactive = the rest.

Cc1ccc(OCC2SCCN2S(=O)(=O)c2ccc(Cl)s2)c([N+](=O)[O-])c1 (stereo unspecified)	none
O=C(NCc1cccc(Cl)c1)C(=O)NC1CCCCNC1=O (stereo unspecified)	none
O=C(Nc1ccccc1NC(=O)c1c(F)cccc1F)c1c(F)cccc1F	none
Cc1c(NC(=O)c2nccnc2C(=O)O)c(=O)n(-c2ccccc2)n1C	none
CC(=O)Oc1ccc(OC(C)=O)c2c1[C@@H]1C=C[C@H]2CC1	Nox1 inh 81
CC(=O)Oc1cccc(OC(C)=O)c1[N+](=O)[O-]	none
Cc1cc(C(=O)/C(C#N)=N/Nc2cccc(Cl)c2)n(C(C)(C)C)n1	S1P1 ag 88
CN(C)c1ccc(NC(=O)Nc2ccc(OCc3ccccc3)cc2)cc1	Nox1 inh 107
CC(C)n1cc(-c2noc(-c3cccs3)n2)c(=O)n(Cc2ccccc2)c1=O	S1P1 ag 92
Cc1nc(C(F)(F)F)ccc1C(=O)N1CCN(c2nc3ccc(Cl)cc3s2)CC1	S1P1 ag 88
CC(C)(C)C(=O)O/N=C(\N)COc1ccc(C(C)(C)C)cc1	none
COc1cc(Cl)ccc1N/N=C(\C#N)C(N)=O	none
CCOC(=O)N/N=C/c1ccc(O)cc1	none
N/C(CC1CC1(Cl)Cl)=N\OC(=O)c1ccccc1Cl (stereo unspecified)	none
Cc1ccc([N+](=O)[O-])c(NS(=O)(=O)c2cc(Cl)c(Cl)cc2Cl)c1	S1P1 ag 87
N#C/C(=C\Nc1ccc2c(c1)OCCO2)C(=O)c1ccc(Cl)cc1	S1P1 ag 85
CC1(C)CC(Nc2ccc(Nc3ccccc3)cc2)CC(C)(C)N1	Nox1 inh 103
Cn1ccnc1CS(=O)(=O)c1cc(Cl)c(Oc2ccc([N+](=O)[O-])cc2Cl)c(Cl)c1	S1P1 ag 105
CC(C)n1cc(-c2nc(C(=O)NNC(=O)C(C)(C)C)cs2)c(=O)n(Cc2ccccc2)c1=O	none
CC(C)(C)c1cc(C(=O)/C(C#N)=N/Nc2cccc(Cl)c2)no1	S1P1 ag 108
CCOC(=O)C1CCN(Cc2cccc(NC(=O)c3ccco3)c2)CC1	KOR antag MB 56
CCOc1ccc2nc(NC(=O)c3ccc([N+](=O)[O-])o3)sc2c1	none
CCN(CC)c1ccc(NC(=O)c2c(F)cccc2F)c(N(CC)CC)n1	Nox1 inh 94
CCOC(=O)C1CCN(c2ccccc2CN2CCN(c3ccccc3OCC)CC2)CC1	none
Cc1cc(N=Nc2ccc(Cl)cc2)cc(CN2CCOCC2)c1O	S1P1 ag 95
COc1cc([N+](=O)[O-])c(OC)cc1SCc1n[nH]c(=S)n1-c1ccc(C)cc1	KOR antag MB 76
CCOC(=O)COc1cccc(NC(=O)c2ccccc2Cl)c1	none
COC(=O)C1=C(Nc2ccc(O)cc2)CSC1	Nox1 inh 99
Nc1nc(-c2c(F)cccc2Cl)cs1	none (no result: NOTCH ag)
CCOC(=O)NS(=O)(=O)c1ccccc1Cl	none
CCOC(=O)COc1cccc([N+](=O)[O-])c1	NOTCH ag 3.0
COc1ccc(NC(=O)c2c(C(=O)O)cccc2[N+](=O)[O-])cc1	none
Nc1ccccc1SC(CC(=O)c1cccs1)c1cccs1 (stereo unspecified)	none
Cc1cc(=O)n2ncnc2n1CC(=O)NNC(=S)Nc1ccc(Cl)cc1Cl	luminol inh ctr 75
Cc1ccc([N+](=O)[O-])c(C(=O)N/N=C(\N)c2ccccn2)c1	none
O=[N+]([O-])c1ccc(OCS(=O)(=O)c2ccc(F)cc2F)c(Cl)c1	none
O=C(Cc1ccc([N+](=O)[O-])cc1)Nc1nccs1	NOTCH ag 3.0
C[n+]1ccc(CCc2cc[n+](C)cc2)cc1	none
Cc1nc(-c2ccc(F)c(F)c2)cs1	none
Cn1nc(-c2ccccc2)cc1NC(=O)Nc1ccc(OCc2ccccc2)cc1	none
Cc1ccc(Oc2ncccc2C2=N/C(=C\N(C)C)C(=O)O2)cc1	none
Cc1ccc2oc(=O)cc(CN3CCOCC3)c2c1	none
O=S(=O)(c1ccccc1)N1CCN(c2ncnc3sccc23)CC1	S1P1 ag 92
CC(=O)Nc1cccc(OCCCNC(=O)c2cccs2)c1	none
O=[N+]([O-])c1ccc(C=Nc2ccc(-c3cnco3)cc2)cc1	none
CCn1nc(C)cc1-c1nnc(SCc2ccc(C(F)(F)F)cc2)o1	S1P1 ag 97
N#Cc1ccc(N2CCN(S(=O)(=O)c3ccccc3)CC2)nc1	NOTCH ag 3.4
CCOC(=O)c1c(NC(=O)c2ccc([N+](=O)[O-])o2)nc(SC)n1Cc1cccs1	S1P1 ag 87
O=C(c1ccccc1)C1CCNCC1	none
O=c1c2cc(-c3ccccc3)sc2nnn1/N=C/c1cccs1	KOR antag MB 71
COc1nc(NNC(=O)NS(=O)(=O)c2ccccc2Cl)nc(OC)n1	Nox1 inh 78
CCOC(=O)c1csc(NC(=O)CSc2cc(OC)ccc2OC)n1	none
COC(=O)C1=C(Nc2ccccc2NS(=O)(=O)c2ccc(OC)cc2)CSC1	none
Cc1ccc(NC(=O)Nc2ccc(OCc3ccccc3)cc2)cc1NS(C)(=O)=O	S1P1 ag 88 (no result: NOTCH ag)
CCn1nc(C)cc1-c1nnc(-c2ccccc2Cl)o1	none
Cc1c(COC(=O)Nc2ccc(Cl)cc2Cl)sc2ccccc12	none (no result: TLR4 MyD88 blk)
O=C1CC(Nc2ccccc2)C=C1Nc1ccccc1 (stereo unspecified)	none
O=C(N/N=C/c1ccc(O)cc1)N/N=C/c1ccc(O)cc1	Nox1 inh 96
Cn1nc(C(C)(C)C)cc1C(=O)NCc1ccc2c(c1)CCO2	S1P1 ag 80
Cc1nc(C(F)(F)F)c(C(=O)NNc2ncc(C(F)(F)F)cc2Cl)s1	Nox1 inh 85
COC(=O)c1cc(-c2ccc(OC)cc2)c(-c2ccc(OC)cc2)s1	KOR antag MB 78
O=C(NNC(=O)c1ccccc1[N+](=O)[O-])c1cc2c(s1)-c1ccccc1CC2	NOTCH ag 2.4
COc1ccc(-c2nc(-c3cccc([N+](=O)[O-])c3)cs2)cc1	NOTCH ag 3.3
O=C(Nc1ccc(N2CCCCC2)cc1)Nc1ccccc1OC(F)(F)F	Nox1 inh 80
O=S(=O)(OC(Cc1ccccc1)C(F)(F)F)c1cc(Cl)c(Cl)s1 (stereo unspecified)	none
N#C/C(=C\Nc1cc(C(F)(F)F)cc(C(F)(F)F)c1)S(=O)(=O)Cc1ccc(Cl)cc1	S1P1 ag 100
Cc1nc(C)c(-c2n[nH]c(=S)n2C)s1	luminol inh ctr 100
CN1CCN(c2ccc(CNC(=O)c3cnc4ccccc4n3)cc2)CC1	none
CC(=O)Nc1ccc(Oc2c(F)c(F)c(Oc3ccc(NC(C)=O)cc3)c(F)c2F)cc1	none
CCN(CC)c1ccc(N=Nc2ccc(Br)cn2)c(O)c1	S1P1 ag 86
COC(=O)c1cc(C)c(-c2ccc(-c3ccccc3F)cc2)s1	none
N#Cc1c(N)nc2[nH]c(=S)[nH]c(=O)c2c1-c1ccc([N+](=O)[O-])cc1	luminol inh ctr 84

High-throughput results deposited in PubChem BioAssay by The Scripps Research Institute Molecular Screening Center.
